The entries come from a sample that favours hits as a whole.
RVFV N-RNA FP: inhibitors of RVFV nucleoprotein–RNA binding, primary screen, biochemical, fluorescence polarization. P21700. RVFV N-RNA binding; stronger effect = lower value. % bound, % (concentration not given with the values). hit rate 0.1% among 20,000; in the data active = % bound below about 75%
Starred values were filed as active, the others as inactive.

SMILES | RVFV N-RNA FP
NC(CO)C(=O)NNCc1ccc(O)c(O)c1O (stereo not given) | 85.1
O=C(COc1ccc2c(c1)CCC2)NN1CCOCC1 | 95.5
O=C(CSc1ccccc1)N/N=C/c1ccccc1O | 88.9
COc1ccc(-c2cccc(NC(=O)C(F)(F)F)c2)nn1 | 94.7
COc1ccc2c(=O)c(Oc3ccccc3)coc2c1 | 94.4
NC(CO)C(=O)N/N=C/c1ccc(O)c(O)c1O (stereo not given) | 50.6*
